Only some compounds are listed: those with a hit (about 2.9% of all), similar ones and a draw of the others.
DRD3 agonist = D3 dopamine receptor (human) agonism. P35462. D3R DiscoveRx beta-arrestin cells, luminescence, 90 min. max activation, %. 410,000 compounds, 0.58% hits; in the data active = max activation above about 30%; also: 0% is about no effect
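Agonist-mode cell screen: cells plated at 1500/well and incubated overnight at 37 °C, then exposed to library compounds for 90 min at 37 °C. Detection reagent was added for 30–60 min at room temperature, and luminescence was read.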
Rango complex inh = prevents formation of the Rango-importin beta complex; Q14974; Rango CFP/YFP FRET sensor + importin beta, 45 min; Potency, µM (highest dose often 92.2 µM), for inactives: top-dose inhibition of complex formation; 340,000 compounds, 0.031% hits; AID 540263;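 also: potency is read from the fitted curve at half-maximal effect; 0% = DMSO wells and 100% = buffer wells lacking importin beta; nearly all actives have a fitted effect of over 15% in size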
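FRET biosensor (snurportin 1 IBB flanked by EYFP and cerulean), 50 nM, with compound 5 min, then 0.125 microM importin beta in PBS, 1 mM DTT, 0.02% Tween-20, 0.1% BSA. CFP/YFP ratio read after 45 min at room temperature; pre-read flags interference.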
TSG101-PTAP inh = blocks PTAP/TSG101 interaction to inhibit HIV-1 budding | Fluorescence polarization, FITC-PTAP peptide / Tsg101 binding | Q99816 | Potency, µM (series often up to 115 µM), inactives show top-dose activity change, negative = inhibition, hits mostly inhibitors | 340,000 tested, under 10 active; active = well fitted inhibition curve with a large enough effect in the main read-out, with a control signal flat, not every such curve was filed as active; inconclusive = small, poorly fitted or top-dose-only effect, or effect the other way, or a change in a side signal; inactive = no such curve, though single readings can be large or run the other way; also: potency is read from the fitted curve at half-maximal effect; % of control where 0% means no effect
Target sequence (Q99816 whole entry, looked up): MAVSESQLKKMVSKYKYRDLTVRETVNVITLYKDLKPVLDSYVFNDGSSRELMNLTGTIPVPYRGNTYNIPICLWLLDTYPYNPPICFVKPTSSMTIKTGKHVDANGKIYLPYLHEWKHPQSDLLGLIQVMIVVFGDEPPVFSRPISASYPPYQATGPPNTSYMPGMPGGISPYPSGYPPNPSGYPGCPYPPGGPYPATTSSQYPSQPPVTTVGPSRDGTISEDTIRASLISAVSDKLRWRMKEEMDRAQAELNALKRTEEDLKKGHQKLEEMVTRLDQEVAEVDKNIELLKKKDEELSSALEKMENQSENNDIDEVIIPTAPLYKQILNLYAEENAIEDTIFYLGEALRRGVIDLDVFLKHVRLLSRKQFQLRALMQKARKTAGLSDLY
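FP read-out: FITC-PTAP peptide, 50 nM final, binding Tsg101 binding domain, 10 uM final; 20 min, r.t.; 10 mM HEPES pH 7.5, 0.15 M NaCl, 0.01% Tween 20, 3 mM EDTA, 0.1 mM TCEP.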
Mm-Cpn inhibitor = inhibitors of Methanococcus maripaludis chaperonin TRiC (MmCpn). 330,000 compounds, 0.031% hits. Potency, µM (highest dose often 76.9 µM), for the others: top-dose activity, negative = inhibition, actives largely listed as inhibitors. purified Mm-Cpn ATPase, ADP Transcreener TR-FRET; active = well fitted inhibition curve with a large enough effect; inconclusive = small, poorly fitted or top-dose-only effect; also: potency is read from the fitted curve at half-maximal effect; % is scaled to controls: 0 for no effect and ±100 for the full control effect; nearly all actives have a fitted effect of over 80% in size
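Purified archaeal Mm-CPN (25nM final) preincubated 10 min at 37degC with compound, then 10uM ATP for 30 min at 37degC; ADP measured by HTRF Transcreener TR-FRET; buffer 30 mM TRIS pH 7.4, 100mM KCl, 5mM MgCl2, 1mM DTT.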
Rango release inh = inhibition of RanGTP-driven Rango-importin beta dissociation | Potency, µM (doses to about 46.1 µM), for the others: at the top dose activity change, negative = inhibition | O95149+P62826 | AID 540253 | 340,000 compounds, 0.071% hits | Biochemical FRET Rango-importin beta, RanGTP-induced dissociation; also: potency is read from the fitted curve at half-maximal effect; % of control where 0% means no effect; nearly all actives have a fitted effect of over 45% in size
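Recombinant Rango FRET biosensor (EYFP–snurportin 1 IBB–cerulean CFP10) at 0.1 uM premixed with 0.25 uM importin beta in PBS, 1 mM DTT, 0.02% Tween-20, 0.1% BSA. Compound added 5 min; RanGTP-RCC1 (0.6 uM Ran, 2 mM GTP, 0.2 uM RCC1) then triggers release, read at 45 min.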
D3 antag = D3 dopamine receptor (human) antagonism; AID 652054; P35462; D3R cells, DiscoveRx beta-arrestin luminescence, antagonist mode; stronger effect = lower value; 360,000 compounds, 2.5% hits; max response, negative = inhibition, %; in the data active = max response below about -50%; inconclusive = no clear call, values can overlap the other calls; also: % is scaled to controls: 0 for no effect and ±100 for the full control effect
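Cells expressing the human receptor were seeded at 1500 cells/well, incubated overnight at 37 degrees C in 5% CO2, then exposed to library compounds with dopamine controls for 90 minutes at 37 degrees C before luminescent detection.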
An asterisk follows results filed as active; ? = inconclusive; . = no result shown; [ ] = another dose, or the depositor's remark. Unless noted, calls follow the shape of the full dose curve.

SMILES	DRD3 agonist	Rango complex inh	TSG101-PTAP inh	Mm-Cpn inhibitor	Rango release inh	D3 antag
CC[C@H](O)C(C[C@H](C)N(C)C)(c1ccccc1)c1ccccc1	-7	.	.	.	.	.
O=S(=O)(O)C(F)(F)C(F)(F)C(F)(F)C(F)(F)C(F)(F)C(F)(F)C(F)(F)C(F)(F)F	-15	.	.	.	.	.
CCN(CC)c1ccc(C=NN2CCCCCC2)cc1	2	?	-4%	.	3%	2
O=C(Cc1ccc(Br)cc1)N1CCN(Cc2ccccc2)CC1	0	-1%	1%	-1%	-19%	4
Cc1ccsc1C(=O)C1CCCN(Cc2ccc(-n3cccn3)cc2)C1 (stereo unspecified)	-14	-1%	-1%	1%	13%	-63*
C[C@H](N)C(=O)c1ccccc1	1	.	.	.	.	.
CCCCCCN1CCN(c2ccccc2Cl)CC1	2	0%	-3%	0%	2%	-115*
CN1CCN(c2ccc([N+](=O)[O-])c(NCC3CCCO3)c2)CC1 (stereo unspecified)	44*	-1%	-5%	-10%	3%	0
CNC(C)Cc1ccc2c(c1)OCO2 (stereo unspecified)	-16	.	.	.	.	.
COC(=O)C1C2CC[C@@H](CC1OC(=O)c1ccccc1)N2 (stereo partly specified)	41*	0%	4%	0%	-8%	19
CCC(=O)OC1(Cc2ccc(CC)cc2)CC(C)N(C)CC1C (stereo unspecified)	-45	-2%	-1%	-2%	-1%	-56*
C[N+](C)(C)CCOC(=O)C(O)(c1ccccc1)c1ccccc1	8	.	.	.	.	.
C=C[C@H](Cc1ccccc1)N(Cc1ccccc1)S(=O)(=O)N(Cc1ccccc1)[C@H](C=C)Cc1ccccc1	-18	0%	-2%	?	15%	-18
COc1ccc(CN2CCNCC2)cc1	5	1%	-1%	1%	33%	-7
Cn1c(CCCC(=O)O)nc2cc(N(CCCl)CCCl)ccc21	-13	.	.	.	.	.
O=c1[nH]c(=S)n(C2CC2)c(O)c1C=NCC1CCCO1 (stereo unspecified)	-15	-3%	1%	-3%	-8%	5
O=[N+]([O-])c1ccc(CN2CC=C(c3ccccc3)CC2)cc1	-16	1%	2%	-3%	-5%	-55*
O=c1[nH]c(=O)n(C2CCCCCC2)c(O)c1C=NCC1CCCO1 (stereo unspecified)	11	-2%	-3%	-1%	-3%	-51*
Fc1ccc(CNCCc2ccccc2F)cc1	-11	-3%	-5%	1%	-2%	?
O=C(CNS(=O)(=O)c1ccc(Br)s1)N1CCC2(CC1)OCCO2	9	0%	-5%	3%	2%	-55*
COc1cc(CN2CCCC(C(=O)c3sccc3C)C2)cc(Cl)c1O (stereo unspecified)	-19	3%	1%	2%	-6%	-51*
COc1cc(/C=N/NC(=O)c2cnccn2)cc(OC)c1OC	27	4%	-3%	2%	25%	-1
O=S(=O)(c1ccc(F)cc1)N1CCCCC1c1cccnc1 (stereo unspecified)	-3	-7%	-1%	2%	0%	6
O=[As](O)(O)c1ccc(N=Nc2ccc(O)cc2)cc1	-13	5%	1%	-2%	15%	-99*
c1ccc2c(CN3CCN(C4CCCCC4)CC3)c[nH]c2c1	-13	0%	0%	1%	-6%	-67*
SMILES	DRD3 agonist	Rango complex inh	TSG101-PTAP inh	Mm-Cpn inhibitor	Rango release inh	D3 antag
Cc1ccsc1C(=O)C1CCCN(Cc2cccc(-n3cccn3)c2)C1 (stereo unspecified)	-33	-2%	0%	1%	11%	-80*
COc1cc(CN2CC=C(c3ccc(F)cc3)CC2)cc(OC)c1	-24	0%	-3%	2%	10%	-88*
O=C(c1cccc2ccccc12)C1CCCN(C2CCC2)C1 (stereo unspecified)	-17	-4%	-1%	1%	11%	-51*
Cc1ccc2c(c1)C1CN(C)CCC1N2 (stereo unspecified)	-21	.	.	.	.	.
COc1ccccc1CN1CCCCC1c1cccnc1 (stereo unspecified)	33*	-1%	-2%	-3%[15.4 µM]	-1%	-9
CNCCc1ccc(O)c(O)c1	116*	?	1%	.	3%	15
C[C@@H]1[C@@H]2Cc3ccc(O)cc3[C@@]1(C)CCN2CCc1ccccc1	-23	.	.	.	.	.
CN1CCc2nc(SCc3ccccc3Br)c(C#N)cc2C1	-11	-3%	-4%	-3%	9%	-81*
CN(C)CCc1c[nH]c2cccc(O)c12	-10	.	.	.	.	.
OC(CN1CCC(c2c[nH]c3ccccc23)CC1)C(F)(F)F (stereo unspecified)	-6	0%	-10%	-3%	-21%	-63*
Cc1cc(-c2n[nH]c(=S)n2CC(C)C)cs1	2	-3%	-5%	-3%	12%	0
C[C@@H]1C(=O)O[C@H]2CC34[C@H]5C[C@@H](C(C)(C)C)[C@]36[C@@H](OC(=O)[C@@H]6O)O[C@@]4(C(=O)O5)[C@]21O (stereo partly specified)	9	-4%	0%	3%	20%	13
CN1C[C@H](CO)C=C2c3cccc4[nH]cc(c34)C[C@H]21	-14	?	-22%	.	?	-78*
Cc1cc(Cl)ccc1C(=O)C1CCCN(Cc2ccon2)C1 (stereo unspecified)	-11	2%	-5%	-4%	5%	-7
COc1c(C)cc(C(=O)C2CCCN(Cc3cccc(O)c3)C2)cc1C (stereo unspecified)	-19	2%	0%	0%	-19%	-60*
CN1CCCC(C(=O)c2ccccc2)C1 (stereo unspecified)	16	7%	-3%	0%	19%	-22
CC(Cc1ccccc1)[n+]1cc(/N=C(\[O-])Nc2ccccc2)on1 (stereo unspecified)	1	-1%	1%	-1%	-7%	-54*

Screening data deposited in PubChem by National Center for Advancing Translational Sciences (NCATS).
